ALR H2O2 inh = inhibitors of human sulfhydryl oxidase ALR. P55789. purified ALR, DTT oxidation, H2O2 HRP-luminol luminescence. inhibition, % (test concentration not listed). actives 3.8% (n = 290,000). AID 485317;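 active means mean replicate inhibition above about 79%, with every replicate also reaching it, limit read from the data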
AI-2 QS modul = modulators of Vibrio harveyi AI-2 quorum sensing system; Vibrio harveyi JMH597 AI-2 luminescence/OD600 ratio, 9 h; stronger effect = lower value; strain lacks LuxN and CqsS sensors; 0 = neutral-control median; activity change, % at 7.5 µM; actives 0.4% (n = 300,000); AID 2094; in the data active means activity change below about -75%, passing the limit was not always enough;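 further: luminescence divided by OD600 gain over 9 h not by final OD600 alone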
PREPL inh = human PREPL enzyme inhibition; recombinant PREPL, fluorescence polarization activity-based probe; inhibition, % at 5.96 µM; actives 0.68% (n = 320,000); in the data active means inhibition above about 43%;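 further: 0% = enzyme with DMSO and 100% = wells lacking enzyme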
Target sequence (Q4J6C6 whole entry, looked up): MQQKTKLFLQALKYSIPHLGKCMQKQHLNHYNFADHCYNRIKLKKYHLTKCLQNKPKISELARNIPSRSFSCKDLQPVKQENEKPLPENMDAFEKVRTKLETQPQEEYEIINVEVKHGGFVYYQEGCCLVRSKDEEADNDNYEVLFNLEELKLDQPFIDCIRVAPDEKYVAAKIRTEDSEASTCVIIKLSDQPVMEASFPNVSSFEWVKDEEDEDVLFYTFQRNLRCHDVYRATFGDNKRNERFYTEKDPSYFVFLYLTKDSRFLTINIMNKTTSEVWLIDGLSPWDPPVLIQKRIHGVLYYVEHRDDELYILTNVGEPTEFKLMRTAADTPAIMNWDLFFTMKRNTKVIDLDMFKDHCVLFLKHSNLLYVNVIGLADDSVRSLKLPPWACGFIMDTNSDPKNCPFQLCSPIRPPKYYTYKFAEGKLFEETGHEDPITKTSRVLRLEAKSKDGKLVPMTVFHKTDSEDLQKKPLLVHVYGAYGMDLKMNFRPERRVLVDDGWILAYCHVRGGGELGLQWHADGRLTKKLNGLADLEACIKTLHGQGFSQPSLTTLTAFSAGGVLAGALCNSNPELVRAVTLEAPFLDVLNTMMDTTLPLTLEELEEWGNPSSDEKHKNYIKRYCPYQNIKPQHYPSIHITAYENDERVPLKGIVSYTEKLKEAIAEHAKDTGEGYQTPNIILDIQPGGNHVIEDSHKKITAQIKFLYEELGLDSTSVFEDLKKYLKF
CHT block = inhibits the human high affinity choline transporter; Q9GZV3; CHT-expressing cells, membrane potential dye, choline response; stronger effect = lower value; B-score at 10 µM; actives 0.86% (n = 310,000); AID 488975;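 active means B-score over 3 SD under the library average, and starting fluorescence ratio not unusually high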;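 further: choline stimulus applied at its EC90 after an EC20 pre-addition; B-score computed on integrated fluorescence ratio after choline addition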
CHT allo act = human CHT allosteric activation | Q9GZV3 | CHT-expressing cells, membrane potential dye, choline EC20; stronger effect = higher value; LV-AA mutant CHT in HEK293 cells | B-score at 10 µM | actives 0.49% (n = 310,000) | AID 488977;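 active means initial fluorescence not abnormally high and integrated response B-score, plate-corrected, over 3 SD above library mean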
Starred values were filed as active, the others as inactive. Most compounds without a hit are left out; they make up all but 5% or so of the library.

Screening CCCn1c(N/N=C(C)\C=C\c2ccccc2)nc2c1c(=O)[nH]c(=O)n2C returned ALR H2O2 inh 0.3, AI-2 QS modul 20.0, PREPL inh 27.1, CHT block inactive and CHT allo act inactive.
`COC(=O)c1cn(NC(=O)c2cc([N+](=O)[O-])ccc2F)c(=O)c2ccccc12` gave ALR H2O2 inh 96.2*, AI-2 QS modul 20.1, PREPL inh -7.3, CHT block inactive and CHT allo act inactive.
For C/C(=N/Nc1nc(C)c(C)s1)c1cccc([N+](=O)[O-])c1 the results were ALR H2O2 inh 5.7, AI-2 QS modul 20.2, PREPL inh 21.3, CHT block inactive and CHT allo act inactive.
`Cc1ccc(-c2nc(=S)c3c(n2Cc2ccco2)CC(C)(C)OC3)cc1` gave ALR H2O2 inh 97.0*, AI-2 QS modul 9.5, PREPL inh -0.5, CHT block inactive and CHT allo act 11.6*.
COc1cccc(/C=C2\SC(=O)N(CC(=O)NCCCn3ccnc3)C2=O)c1 was read as ALR H2O2 inh 98.9*, AI-2 QS modul 18.4, PREPL inh 22.4, CHT block inactive and CHT allo act inactive.
`COc1cc(-c2nc(C(=O)NCC3CCCO3)cc3c2[nH]c2ccccc23)cc(OC)c1OC` (stereo not given) gave ALR H2O2 inh 99.2*, AI-2 QS modul -5.6, PREPL inh 18.9, CHT block inactive and CHT allo act inactive.
`COc1ccccc1NC(=O)CSCc1cc(=O)n2c(C)csc2n1` gave ALR H2O2 inh 0.0, AI-2 QS modul 0.3, PREPL inh 9.3, CHT block inactive and CHT allo act inactive.
COc1cccc(NC(=O)CN2CCSc3ccccc32)c1 was read as ALR H2O2 inh 99.6*, AI-2 QS modul 33.9, PREPL inh 11.5, CHT block inactive and CHT allo act inactive.
Screening CSc1ccccc1NC(=O)CSCc1ccccc1Br returned ALR H2O2 inh -13.2, AI-2 QS modul -9.3, PREPL inh -2.6, CHT block inactive and CHT allo act inactive.
`COc1ccc(-c2csc(NC(=O)c3ccc(OCC(=O)N4CCOCC4)c(OC)c3)n2)cc1OC` gave ALR H2O2 inh -11.8, AI-2 QS modul 11.1, PREPL inh 7.5, CHT block inactive and CHT allo act inactive.
`O=C(O)c1ccc(N/N=C/c2ccc(F)c(F)c2)cc1` gave AI-2 QS modul -93.5*, PREPL inh 8.1, CHT block inactive and CHT allo act inactive.
CC(=O)Nc1ccc(-n2nnnc2SCC(=O)NC2CCCC2)cc1 was read as ALR H2O2 inh -1.3, AI-2 QS modul 6.1, PREPL inh -4.0, CHT block inactive and CHT allo act inactive.
COc1ccc(CC(C(=O)Nc2ccc(OC)cc2)c2nn[nH]n2)cc1 (stereo not given) was read as ALR H2O2 inh 1.8, AI-2 QS modul 8.5, PREPL inh 3.0, CHT block inactive and CHT allo act inactive.
COC(=O)CCC(=O)OC1(C)C(=O)C2=CN(CCCCO)C(c3ccc(OC)cc3)=CC2=C(Br)C1=O (stereo not given) was read as AI-2 QS modul 26.9, PREPL inh 55.3*, CHT block inactive and CHT allo act inactive.
Screening NC(=O)c1cc(S(=O)(=O)Nc2ccc(OC(F)(F)F)cc2)cs1 returned ALR H2O2 inh 12.4, AI-2 QS modul 10.4, PREPL inh 0.4, CHT block inactive and CHT allo act inactive.
CC(C)c1ccc(OCc2ccc(C(=O)N3CCCC3)o2)cc1 was read as ALR H2O2 inh 4.0, PREPL inh 5.5, CHT block inactive and CHT allo act 7.08*.
COc1ccc(/C=C(/NC(=O)c2ccco2)C(=O)NCc2ccco2)cc1OC was read as ALR H2O2 inh -7.3, AI-2 QS modul 26.3, PREPL inh 5.5, CHT block inactive and CHT allo act inactive.
For COCCOC(=O)/C(=C/c1ccc(OC(=O)c2ccccc2)cc1)C(C)=O the results were ALR H2O2 inh 95.1*, AI-2 QS modul 11.3, PREPL inh 0.2, CHT block inactive and CHT allo act inactive.
For COc1cc(S(=O)(=O)Nc2cccc(C)c2)ccc1NC(=O)c1cccnc1 the results were ALR H2O2 inh 0.3, AI-2 QS modul 3.8, PREPL inh 7.4, CHT block inactive and CHT allo act inactive.
For O=S(=O)(c1cccc2cccnc12)N1CCN(c2ccc(F)cc2)CC1 the results were AI-2 QS modul 12.9, PREPL inh -11.4, CHT block inactive and CHT allo act inactive.
CC(=O)Nc1ccc(NC(=O)CSc2ncc(C(=O)Nc3ccc(Cl)cc3)c(=O)n2C)cc1 was read as ALR H2O2 inh 98.9*, AI-2 QS modul 3.0, PREPL inh 18.6, CHT block inactive and CHT allo act inactive.
For COc1ccc(/C=C/C(=O)Nc2ccc(N3CCOCC3)cc2)cc1 the results were AI-2 QS modul 0.3, PREPL inh 8.5, CHT block inactive and CHT allo act inactive.
`CCCC(=O)Nc1ccc(-c2ccc(NC(=O)CCC)cc2)cc1` gave AI-2 QS modul 23.8, PREPL inh 9.3, CHT block inactive and CHT allo act inactive.
For C=CCn1c(-c2cccc(Cl)c2)n[nH]c1=S the results were ALR H2O2 inh inconclusive, AI-2 QS modul 19.4, PREPL inh -8.7, CHT block inactive and CHT allo act inactive.
COc1cccc(/C=N/N2C(=O)NC3(CCCCC3)C2=O)c1O was read as ALR H2O2 inh 84.2*, AI-2 QS modul 11.0, PREPL inh -4.0, CHT block inactive and CHT allo act inactive.
`NC(=O)COC(=O)CSc1ccc2ccccc2c1` gave ALR H2O2 inh 98.8*, AI-2 QS modul 49.7, PREPL inh -7.1, CHT block inactive and CHT allo act inactive.
Screening O=C1CC(c2ccc(O)cc2)Oc2cc(O)cc(O)c21 (stereo not given) returned ALR H2O2 inh 99.0*, AI-2 QS modul 17.1, PREPL inh 8.2, CHT block inactive and CHT allo act inactive.
`COc1ccc(OC)c(CC(NC(C)=O)C(=O)NC2CCN(c3cc(C)nc4ncnn34)CC2)c1` (stereo not given) gave ALR H2O2 inh -16.3, AI-2 QS modul 22.3, PREPL inh -0.4, CHT block inactive and CHT allo act inactive.
COc1cc2c(cc1OC)C(c1ccc(N(C)C)cc1)CC(=O)N2 (stereo not given) was read as ALR H2O2 inh 37.5, AI-2 QS modul 10.7, PREPL inh 14.8, CHT block inactive and CHT allo act inactive.
Cn1c(SCC(=O)NCC2CCCO2)ncc(C(=O)Nc2ccc(Cl)cc2)c1=O (stereo not given) was read as ALR H2O2 inh 20.3, AI-2 QS modul 9.6, PREPL inh -7.5, CHT block inactive and CHT allo act inactive.
Screening O=C(/C(C=Nc1cc2c(oc1=O)CCCC2=O)=C(\O)c1ccccc1)c1ccccc1 returned AI-2 QS modul 12.6, PREPL inh 11.7, CHT block inactive and CHT allo act inactive.
For COC(=O)c1cc(Br)c(=O)n(CCc2ccc(O)cc2)c1 the results were ALR H2O2 inh 90.0*, AI-2 QS modul 24.4, PREPL inh -6.3, CHT block inactive and CHT allo act inactive.

Screens (PubChem BioAssay)
